Measured values as given in PubChem BioAssay (NCI).
Compounds without any hit were thinned out: in the full panel of roughly 83,000, 20% have a hit.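 Results are percent growth after 48 hours of single-concentration exposure. 100 means growth as in untreated cells, lower positive values show inhibition; negative values down to -100 show cell death.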 Unmarked numbers belong to inactive results. Activity calls are given as the source filed them. Rule for the calls: active = growth percent below 10; inactive = the rest.

What was measured:
Assay in all cases: NCI-60 one-dose screen, 48 h (100 = growth as untreated, 0 = no growth, -100 = all killed)
Settings in all cases: 10 µM unless noted
DU-145 prostate = test system: DU-145 prostate
K-562 leukemia = test system: K-562 leukemia
MALME-3M melanoma = test system: MALME-3M melanoma
MDA-MB-231 breast = test system: MDA-MB-231 breast
RXF 393 renal = test system: RXF 393 renal
SF-268 CNS = test system: SF-268 CNS
SF-295 CNS = test system: SF-295 CNS
SF-539 CNS = test system: SF-539 CNS
UACC-257 melanoma = test system: UACC-257 melanoma
M14 melanoma = test system: M14 melanoma
HCT-15 colon = test system: HCT-15 colon
HT29 colon = test system: HT29 colon
SNB-75 CNS = test system: SNB-75 CNS
SNB-19 CNS = test system: SNB-19 CNS
U251 CNS = test system: U251 CNS
PC-3 prostate = test system: PC-3 prostate
UACC-62 melanoma = test system: UACC-62 melanoma
LOX IMVI melanoma = test system: LOX IMVI melanoma
SK-MEL-28 melanoma = test system: SK-MEL-28 melanoma
SK-MEL-5 melanoma = test system: SK-MEL-5 melanoma

Compound	growth (DU-145 prostate)	growth (K-562 leukemia)	growth (MALME-3M melanoma)	growth (MDA-MB-231 breast)	growth (RXF 393 renal)	growth (SF-268 CNS)	growth (SF-295 CNS)	growth (SF-539 CNS)	growth (UACC-257 melanoma)	growth (M14 melanoma) [%]	growth (HCT-15 colon)	growth (HT29 colon)	growth (SNB-75 CNS)	growth (SNB-19 CNS)	growth (U251 CNS)	growth (PC-3 prostate)	growth (UACC-62 melanoma)	growth (LOX IMVI melanoma) [%]	growth (SK-MEL-28 melanoma)	growth (SK-MEL-5 melanoma)
CC1(C)c2ccccc2C(=O)C1(Br)Cc1ccccc1 (stereo not drawn)	92.5%	42.7%	121%	105%	83.5%	89.6%	85.7%	89.9%	99.4%	89.1	71.3%	67.4%	78.8%	81.1%	91%	77.4%	78.3%	78.7	95.8%	–
Cc1ccc(S(=O)(=O)Nc2ccc(-c3cc(-c4cccc(F)c4)c(C#N)c(=O)[nH]3)cc2)cc1	84%	54.9%	92.6%	87.4%	83.1%	74.2%	87.9%	90.1%	103%	81.3	58.2%	54.6%	85%	84.3%	71%	68.8%	60.3%	–	97.4%	–
Nc1c2c(nc3ccc(Cl)cc13)CC(c1ccc(O)cc1)CC2=O (stereo not drawn)	72.9%	18.5%	52.6%	68.5%	74.2%	65.3%	36.2%	50.8%	78.2%	21.8	29.3%	101%	30.5%	45.8%	47.2%	49.2%	32.8%	–	57%	–
COc1cc2c(cc1-c1c(C)noc1C)ncc1nc(C3CC3)n([C@H](C)COC(F)F)c12	72.4%	30.4%	80.4%	51%	53.9%	71.2%	56.8%	39.4%	36.3%	44.2	23.9%	17.3%	34.3%	60.1%	52.8%	39.1%	25.5%	15.5	63.5%	–
c1cc(N2CCCC2)c2nc(-c3[nH]ncc3Nc3ncnc4[nH]ccc34)[nH]c2c1	-4.71% (active)	6.25% (active)	-41.4% (active)	-15.2% (active)	-75.9% (active)	-25.1% (active)	-34% (active)	-54.3% (active)	-12.8% (active)	–	-26.4% (active)	1.13% (active)	-59.6% (active)	-13.1% (active)	3% (active)	3.86% (active)	-78.5% (active)	–	-53.3% (active)	-89.3% (active)
CCC1C(=O)COC1=O (stereo not drawn)	108%	92%	99.3%	-22.4% (active)	122%	101%	97.9%	105%	81.8%	–	103%	62.7%	91%	99.3%	85%	74.3%	–	93.2	112%	102%
NCCNc1nc(-c2ccccc2)nc2nc(-c3ccccc3)oc12	98.2%	24.2%	102%	92.8%	85.9%	73.3%	101%	90.4%	111%	97.8	70%	71.6%	61.9%	89.8%	–	80.4%	99.9%	–	103%	89.2%
Cc1ccncc1C(=O)O	101%	116%	96.2%	101%	118%	94.8%	99.8%	94.4%	102%	100	104%	101%	86.6%	92.9%	–	90.1%	–	94	95.4%	–
C=C1C(=O)O[C@H]2[C@H]1CC/C(COC(=O)N[C@H](Cc1c[nH]c3ccccc13)C(=O)OC)=C\CC[C@@]1(C)O[C@@H]21	40.9%	7.14% (active)	4.76% (active)	26.8%	-25.5% (active)	72.6%	91.9%	11.6%	63.7%	–	1.89% (active)	14.9%	82%	66.7%	72.7%	57.3%	–	13.7	9.69% (active)	39%
